Data on 40 compounds can be found in the supplement of paper PMC7156485.
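Note: TDF denotes transformed human dermal fibroblasts of mesenchymal origin.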

The test system of one assay is HCC1569. Put plainly: cell number relative to DMSO (% of DMSO); higher = more cells (less growth inhibition / toxicity). The conditions noted are these: concentration: 10 µM; 24 h. A digest of the protocol:
(§1)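 Six fields per well were imaged at ×10 after the cells were fixed in 3.7% formaldehyde and stained with a rabbit anti-H1.0 antibody, an AlexaFluor 647 secondary and DAPI. The HCC1569 and TDF cells had been plated at 800 per well in 384-well plates (RPMI, 10% FBS) and treated in triplicate with compounds at 10 µM for 24 h at 37 °C. The values are the median of replicates of H1.0 nuclear intensity or cell number, as percent of the plate control. Smoothing for positional effects was applied to HCC1569 data.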
As to `CCCCCCCCC=CCCCCCCCC(=O)O` [Oleic Acid], the cell number was 105.

`CCCCCCC=CCCCCCCCC(=O)O` [9(E)-Hexadecenoic acid]: the cell number was 99.8.

`O=c1ncnc2[nH][nH]cc1-2` [Allopurinol] displayed a cell number of 103.

In the case of `COc1ccc(/C=C\c2cc(OC)c(OC)c(OC)c2)cc1OP(=O)([O-])[O-].[Na+].[Na+]`, the cell number is 57.8.

For `CCCCCC(O)C=CC=CCCCCCCCC(=O)O` (stereo not given), the cell number amounted to 96.

Compound `Cl.FC(F)(F)c1cc(COC2CCCNC2c2ccccc2)cc(C(F)(F)F)c1` [L-733,060 hydrochloride] registered a cell number of 91.2.

For the compound `Nc1nccc(-c2c(-c3ccc(F)cc3)ncn2C2CCNCC2)n1`, the cell number came to 84.5.

As to `COc1ccc(/C=C\c2cc(OC)c(OC)c(OC)c2)cc1O` [2-methoxy-5-[(Z)-2-(3,4,5-trimethoxyphenyl)ethenyl]phenol], the cell number was determined as 61.6.

The compound `Cc1ccc(NC2=CC(=O)c3sc(C)nc3C2=O)cc1` had a cell number of 27.9.

`Cc1ccc(NC(=O)CCCCCC(=O)Nc2ccccc2N)cc1` [N~1~-(2-aminophenyl)-N~7~-(4-methylphenyl)heptanediamide] had a cell number of 96.1.

In turn, `CC(=O)O.CN=C(N)NCCCC(N)C(=O)O` [NG-Monomethyl-L-arginine acetate] gave a cell number of 100.

On to `CC(CN1c2ccccc2Sc2ccccc21)N(C)C.Cl` (stereo not given) [Promethazine.HCl], for which the cell number came out at 104.

Regarding `CC(=O)C1(O)CCC2C3CCC4=CC(=O)CCC4(C)C3CCC21C` (stereo not given) [17- Hydroxyprogesterone], the cell number was found to be 104.

As for `CNc1cc(NS(=O)(=O)c2ccc(N)cc2)nc(NC)n1.Cl.Cl` [Ro 04-6790 dihydrochoride], the cell number came out at 107.

For the compound `CN(C)CCC=C1c2ccccc2C=Cc2ccccc21.Cl` [Cyclobenzaprine hydrochloride], the cell number stood at 99.3.

`CCCCCCCCCC(=O)OCC(CO)OC(=O)CCCCCCCCC` (stereo not given) [1,2-Didecanoyl-glycerol (10:0)] came in with a cell number of 102.

In the case of `COc1ccnc(CS(=O)c2nc3cc(OC(F)F)ccc3[n-]2)c1OC.O.[Na+]` (stereo not given), the cell number was found to be 104.

The compound `CC(=O)NC(CSCC=C(C)CCC=C(C)C)C(=O)O` (stereo not given) yielded a cell number of 101.

Take `CC(NC(=O)C(C#N)=Cc1ccc(O)c(O)c1)c1ccccc1` (stereo not given) [Tyrphostin AG 527]: the cell number worked out at 91.2.

Compound `CC1=C2C(=COC(C)C2C)C(=O)C(C(=O)O)=C1O` (stereo not given) [Citrinin] had a cell number of 104.

For `CC1CCN=C(N)S1.Cl` (racemic), the cell number was determined as 98.5.

`CCCCCC=CCC=CCC(O)C=CC=CCCCC(=O)O` (stereo not given) showed a cell number of 102.

For the compound `CN(C)CCOC(=O)COc1ccc(Cl)cc1.Cl` [Centrophenoxine hydrochloride], the cell number was 101.

`CCCCCC=CCC=CCCCCCCCC(N)=O` [Linoleamide] gave a cell number of 99.8.

Consider `CC(=O)NC(CS)C(=O)O` (stereo not given) [N-Acetyl-Cysteine], for which the cell number worked out at 102.

Regarding `CCCCCCCCC=CCC=CCC=CCCCC(=O)NCCO` [Mead ethanolamide], the cell number came to 104.

For the compound `Cl.Fc1ccc(C(OCCCc2cnc[nH]2)c2ccc(F)cc2)cc1`, the cell number is 99.8.

Compound `CC(N)(Cc1ccc(O)c(O)c1)C(=O)O` [L-alpha-Methyl DOPA] displayed a cell number of 96.4.

For the compound `CCCCCCCCOC(=O)C=Cc1ccc(O)c(O)c1` [n-Octyl caffeate], the cell number was found to be 54.1.

For the compound `N=C1Sc2ccccc2C2=NCCCN12`, the cell number was determined as 100.

The compound `N#CC(=Cc1ccc(O)cc1)C(N)=C(C#N)C#N` [Tyrphostin AG 112] gave a cell number of 101.

Consider `COC(=O)c1ccc2c(c1)NC(=O)C2=C(Nc1ccc(N(C)C(=O)CN2CCN(C)CC2)cc1)c1ccccc1` [Vargatef], for which the cell number is 95.2.

In turn, `COc1ccc2c(c1OC)C(=O)OC2C1c2c(cc3c(c2OC)OCO3)CCN1C` (racemic) came in with a cell number of 98.6.

Take `Cc1cccc(C#Cc2ccccc2)n1.Cl` [6-Methyl-2-(phenylethynyl)pyridine hydrochloride]: the cell number was determined as 99.9.

As to `C=CC1CN2CCC1CC2C(O)c1ccnc2ccc(OC)cc12.Cl.O` (stereo not given), the cell number came out at 99.6.

Consider `Cl.c1ccc(C2CCCC2NC2=NCCCCCCCCCCC2)cc1` (stereo not given) [MDL 12,330A hydrochloride], for which the cell number came to 105.

The compound `Nc1ccn(C2OC(CO)C(O)C2O)c(=O)n1` (stereo not given) [Cytarabine] returned a cell number of 79.6.

Regarding `COc1ccc(Cl)cc1NC(=O)Nc1cc(C)nc2ccccc12` [N-(5-Chloro-2-methoxyphenyl)-N'-(2-methyl-4-quinolinyl)urea], the cell number was 90.

Turning to `CCCCCC=CCC=CCCCCCCCCC(=O)O` [10(Z),13(Z)-Nonadecadienoic acid], the cell number came out at 98.3.

In turn, `CCCC(CCC)C(=O)[O-].[Na+]` [Valproic acid sodium] came in with a cell number of 108.

The test system of the next assay is TDF. The assay is described as above. The conditions noted are these: concentration: 10 µM; 24 h. The procedure, abridged: as §1
The compound `CCCCCCCCC=CCCCCCCCC(=O)O` [Oleic Acid] displayed a cell number of 103.

In turn, `CCCCCCC=CCCCCCCCC(=O)O` [9(E)-Hexadecenoic acid] showed a cell number of 97.4.

`O=c1ncnc2[nH][nH]cc1-2` [Allopurinol] gave a cell number of 109.

Consider `COc1ccc(/C=C\c2cc(OC)c(OC)c(OC)c2)cc1OP(=O)([O-])[O-].[Na+].[Na+]`, for which the cell number was found to be 10.1.

For the compound `CCCCCC(O)C=CC=CCCCCCCCC(=O)O` (stereo not given), the cell number came to 97.2.

On to `Cl.FC(F)(F)c1cc(COC2CCCNC2c2ccccc2)cc(C(F)(F)F)c1` [L-733,060 hydrochloride], for which the cell number was determined as 91.3.

Take `Nc1nccc(-c2c(-c3ccc(F)cc3)ncn2C2CCNCC2)n1`: the cell number is 89.4.

As for `COc1ccc(/C=C\c2cc(OC)c(OC)c(OC)c2)cc1O` [2-methoxy-5-[(Z)-2-(3,4,5-trimethoxyphenyl)ethenyl]phenol], the cell number was determined as 11.5.

Compound `Cc1ccc(NC2=CC(=O)c3sc(C)nc3C2=O)cc1` gave a cell number of 14.5.

As for `Cc1ccc(NC(=O)CCCCCC(=O)Nc2ccccc2N)cc1` [N~1~-(2-aminophenyl)-N~7~-(4-methylphenyl)heptanediamide], the cell number was 70.6.

Take `CC(=O)O.CN=C(N)NCCCC(N)C(=O)O` [NG-Monomethyl-L-arginine acetate]: the cell number came to 102.

For `CC(CN1c2ccccc2Sc2ccccc21)N(C)C.Cl` (stereo not given) [Promethazine.HCl], the cell number turned out to be 101.

As for `CC(=O)C1(O)CCC2C3CCC4=CC(=O)CCC4(C)C3CCC21C` (stereo not given) [17- Hydroxyprogesterone], the cell number was 96.

Consider `CNc1cc(NS(=O)(=O)c2ccc(N)cc2)nc(NC)n1.Cl.Cl` [Ro 04-6790 dihydrochoride], for which the cell number stood at 108.

`CN(C)CCC=C1c2ccccc2C=Cc2ccccc21.Cl` [Cyclobenzaprine hydrochloride] yielded a cell number of 103.

On to `CCCCCCCCCC(=O)OCC(CO)OC(=O)CCCCCCCCC` (stereo not given) [1,2-Didecanoyl-glycerol (10:0)], for which the cell number was found to be 98.8.

`COc1ccnc(CS(=O)c2nc3cc(OC(F)F)ccc3[n-]2)c1OC.O.[Na+]` (stereo not given): the cell number was 92.8.

Compound `CC(=O)NC(CSCC=C(C)CCC=C(C)C)C(=O)O` (stereo not given) showed a cell number of 101.

In turn, `CC(NC(=O)C(C#N)=Cc1ccc(O)c(O)c1)c1ccccc1` (stereo not given) [Tyrphostin AG 527] came in with a cell number of 89.2.

Take `CC1=C2C(=COC(C)C2C)C(=O)C(C(=O)O)=C1O` (stereo not given) [Citrinin]: the cell number was determined as 102.

For `CC1CCN=C(N)S1.Cl` (racemic), the cell number is 103.

The compound `CCCCCC=CCC=CCC(O)C=CC=CCCCC(=O)O` (stereo not given) gave a cell number of 90.4.

`CN(C)CCOC(=O)COc1ccc(Cl)cc1.Cl` [Centrophenoxine hydrochloride]: the cell number was determined as 98.6.

For `CCCCCC=CCC=CCCCCCCCC(N)=O` [Linoleamide], the cell number was 94.8.

Consider `CC(=O)NC(CS)C(=O)O` (stereo not given) [N-Acetyl-Cysteine], for which the cell number was 95.1.

Regarding `CCCCCCCCC=CCC=CCC=CCCCC(=O)NCCO` [Mead ethanolamide], the cell number is 95.8.

Take `Cl.Fc1ccc(C(OCCCc2cnc[nH]2)c2ccc(F)cc2)cc1`: the cell number was determined as 108.

Consider `CC(N)(Cc1ccc(O)c(O)c1)C(=O)O` [L-alpha-Methyl DOPA], for which the cell number was determined as 98.5.

`CCCCCCCCOC(=O)C=Cc1ccc(O)c(O)c1` [n-Octyl caffeate] gave a cell number of 78.8.

In the case of `N=C1Sc2ccccc2C2=NCCCN12`, the cell number came to 99.9.

`N#CC(=Cc1ccc(O)cc1)C(N)=C(C#N)C#N` [Tyrphostin AG 112]: the cell number was 109.

The compound `COC(=O)c1ccc2c(c1)NC(=O)C2=C(Nc1ccc(N(C)C(=O)CN2CCN(C)CC2)cc1)c1ccccc1` [Vargatef] registered a cell number of 106.

Take `COc1ccc2c(c1OC)C(=O)OC2C1c2c(cc3c(c2OC)OCO3)CCN1C` (racemic): the cell number amounted to 96.2.

The compound `Cc1cccc(C#Cc2ccccc2)n1.Cl` [6-Methyl-2-(phenylethynyl)pyridine hydrochloride] had a cell number of 105.

`C=CC1CN2CCC1CC2C(O)c1ccnc2ccc(OC)cc12.Cl.O` (stereo not given) registered a cell number of 90.1.

`Cl.c1ccc(C2CCCC2NC2=NCCCCCCCCCCC2)cc1` (stereo not given) [MDL 12,330A hydrochloride]: the cell number was 109.

Turning to `Nc1ccn(C2OC(CO)C(O)C2O)c(=O)n1` (stereo not given) [Cytarabine], the cell number amounted to 51.3.

Turning to `COc1ccc(Cl)cc1NC(=O)Nc1cc(C)nc2ccccc12` [N-(5-Chloro-2-methoxyphenyl)-N'-(2-methyl-4-quinolinyl)urea], the cell number amounted to 103.

As for `CCCCCC=CCC=CCCCCCCCCC(=O)O` [10(Z),13(Z)-Nonadecadienoic acid], the cell number is 96.2.

`CCCC(CCC)C(=O)[O-].[Na+]` [Valproic acid sodium] registered a cell number of 119.
